The results in this text go back to PubChem BioAssay (EPA / NIEHS).

Assay [1] relates to Sodium/Iodide Symporter (NIS), SLC5A5 (gene 6528). The experiment in a line: CPHEA_Stoker_NIS_Inhibition_RAIU: CPHEA's Radioactive Iodide Uptake (RAIU) Assay for Sodium/Iodide Symporter (NIS) Inhibition, Stoker and Laws Labs (AID 2283841). In outline:
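Iodide uptake read as CPM of intracellular 125I (final 329 pM) after 2 h room-temperature exposure in HEPES-buffered HBSS, pH 7.4. Human NIS-expressing HEK293T cells; six concentrations 0.001–100 uM, 0.5% DMSO, normalised to DMSO wells.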

Assay [2] in a line: CEETOX_H295R_OHPREG_noMTC: CeeTox H295R High-throughput Steroidogenesis Assay for OH-Pregnenolone (OHPREG), maximum tolerated concentration (MTC) filtered results only (AID 2283912; active = hit-call score of the fitted dose curve at least 0.9, where 1 is the maximum; inactive = score below 0.9). Particulars: actives raise or lower the signal. In outline:
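H295R cells prestimulated 48 h with 10 uM forskolin, then exposed 48 h to compound (0.1% DMSO). 17alpha-hydroxypregnenolone in medium measured by MTBE extraction and HPLC-MS/MS; bidirectional fit vs DMSO, concentrations not MTT/MTC-filtered.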

Assay [3] is described as follows: CEETOX_H295R_OHPROG_noMTC: CeeTox H295R High-throughput Steroidogenesis Assay for OH-Progesterone (OHPROG), maximum tolerated concentration (MTC) filtered results only (AID 2283914; active = hit-call score of the fitted dose curve at least 0.9, where 1 is the maximum; inactive = score below 0.9). As to conditions: actives raise or lower the signal. Summed up:
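H295R cells prestimulated 48 h with 10 uM forskolin, then exposed 48 h to chemical (0.1% DMSO final). 17alpha-hydroxyprogesterone in medium quantified by HPLC-MS/MS after MTBE extraction; bidirectional fitting versus DMSO, concentrations not MTC-filtered.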

Assay [4] can be described thus: CEETOX_H295R_ESTRADIOL_noMTC: CeeTox H295R High-throughput Steroidogenesis Assay for Estradiol, maximum tolerated concentration (MTC) filtered results only (AID 2283919; active = hit-call score of the fitted dose curve at least 0.9, where 1 is the maximum; inactive = score below 0.9). Particulars: actives raise or lower the signal. In outline:
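H295R human adrenal cells pre-stimulated 48 h with 10 uM forskolin, then exposed 48 h to chemical (0.1% DMSO final). Estradiol in medium measured by HPLC-MS/MS after MTBE extraction and dansyl derivatization; bidirectional fit versus DMSO, concentrations not MTT-filtered.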

The nature of assay [5]: CEETOX_H295R_PROG_noMTC: CeeTox H295R High-throughput Steroidogenesis Assay for Progesterone (PROG), maximum tolerated concentration (MTC) filtered results only (AID 2283920; active = hit-call score of the fitted dose curve at least 0.9, where 1 is the maximum; inactive = score below 0.9). Particulars: actives raise or lower the signal. Summed up:
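H295R cells, prestimulated 48 h with 10 uM forskolin, exposed 48 h to chemical in 0.1% DMSO. Medium progesterone quantified by MTBE extraction and HPLC-MS/MS; bidirectional fit versus DMSO, concentrations not MTT-filtered.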

Assay [6] in a line: CEETOX_H295R_ESTRONE_noMTC: CeeTox H295R High-throughput Steroidogenesis Assay for Estrone, maximum tolerated concentration (MTC) filtered results only (AID 2283921; active = hit-call score of the fitted dose curve at least 0.9, where 1 is the maximum; inactive = score below 0.9). As to conditions: actives raise or lower the signal. In outline:
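H295R cells prestimulated 48 h with 10 uM forskolin, then exposed 48 h to chemical in 0.1% DMSO; medium estrone measured by HPLC-MS/MS after MTBE extraction and dansyl derivatization, fitted bidirectionally versus DMSO without MTT-based MTC filtering.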

Assay [7] can be described thus: CEETOX_H295R_11DCORT_noMTC: CeeTox H295R High-throughput Steroidogenesis Assay for 11-Deoxycortisol (11DCORT), maximum tolerated concentration (MTC) filtered results only (AID 2283911; active = hit-call score of the fitted dose curve at least 0.9, where 1 is the maximum; inactive = score below 0.9). As to conditions: actives raise or lower the signal. In outline:
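Values carry no filtering for maximum tolerated concentration: medium from forskolin-primed (10 uM, 48 h) H295R cells after 48 h chemical exposure (0.1% DMSO) was MTBE-extracted, and 11-deoxycortisol quantified by reverse-phase HPLC-MS/MS. Fitting was bidirectional against DMSO.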

The nature of assay [8]: CEETOX_H295R_ANDR_noMTC: CeeTox H295R High-throughput Steroidogenesis Assay for Androstenedione (ANDR), maximum tolerated concentration (MTC) filtered results only (AID 2283915; active = hit-call score of the fitted dose curve at least 0.9, where 1 is the maximum; inactive = score below 0.9). As to conditions: actives raise or lower the signal. In outline: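 H295R cells, passage 10 or below, prestimulated 48 h with 10 uM forskolin, then exposed 48 h to chemical in 0.1% DMSO. Medium androstenedione extracted with MTBE, quantified by HPLC-MS/MS; concentrations not MTC-filtered; bidirectional fit versus DMSO.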

Assay [9] is described as follows: CEETOX_H295R_CORTISOL_noMTC: CeeTox H295R High-throughput Steroidogenesis Assay for Cortisol, maximum tolerated concentration (MTC) filtered results only (AID 2283916; active = hit-call score of the fitted dose curve at least 0.9, where 1 is the maximum; inactive = score below 0.9). As to conditions: actives raise or lower the signal. In outline: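 H295R human adrenal cells prestimulated 48 h with 10 uM forskolin, then exposed 48 h to chemical in 0.1% DMSO; cortisol in medium quantified by HPLC-MS/MS; bidirectional fit vs DMSO baseline, concentrations not MTT-filtered for MTC.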

The nature of assay [10]: CEETOX_H295R_CORTIC_noMTC: CeeTox H295R High-throughput Steroidogenesis Assay for Corticosterone (CORTIC), maximum tolerated concentration (MTC) filtered results only (AID 2283917; active = hit-call score of the fitted dose curve at least 0.9, where 1 is the maximum; inactive = score below 0.9). As to conditions: actives raise or lower the signal. In outline:
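H295R adrenal cells pre-stimulated 48 h with 10 uM forskolin, then exposed 48 h to chemical in 0.1% DMSO; corticosterone in medium quantified by HPLC-MS/MS, fitted bidirectionally versus DMSO without MTT-based concentration filtering.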

A short description of assay [11]: CEETOX_H295R_DOC_noMTC: CeeTox H295R High-throughput Steroidogenesis Assay for DOC, maximum tolerated concentration (MTC) filtered results only (AID 2283918; active = hit-call score of the fitted dose curve at least 0.9, where 1 is the maximum; inactive = score below 0.9). Particulars: actives raise or lower the signal. In outline:
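H295R cells prestimulated 48 h with 10 uM forskolin, then exposed 48 h to chemical in 0.1% DMSO. 11-Deoxycorticosterone in medium measured by MTBE extraction and HPLC-MS/MS; bidirectional fit vs DMSO, no MTC filter.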

The nature of assay [12]: CEETOX_H295R_TESTO_noMTC: CeeTox H295R High-throughput Steroidogenesis Assay for Testosterone (TESTO), maximum tolerated concentration (MTC) filtered results only (AID 2283924; active = hit-call score of the fitted dose curve at least 0.9, where 1 is the maximum; inactive = score below 0.9). Particulars: actives raise or lower the signal. Summed up: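 H295R cells prestimulated 48 h with 10 uM forskolin, then exposed 48 h to chemicals in 0.1% DMSO final. Testosterone in medium quantified by MTBE extraction and HPLC-MS/MS; bidirectional fit versus DMSO, concentrations […] filtered by MTT-based maximum tolerated concentration.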

The nature of assay [13]: CPHEA_Stoker_NIS_Cytotoxicity: Cytotoxicity Assessment for CPHEA's Radioactive Iodide Uptake (RAIU) Assay for Sodium/Iodide Symporter (NIS) Inhibition, Stoker and Laws Labs (AID 2283897). In outline:
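CellTiter-Glo ATP luminescence gauged viability in HEK293T cells expressing human NIS after 2 h chemical exposure. Concentrations ran 0.001–100 uM in 0.5% DMSO; DMSO served as baseline for the loss-of-signal fit.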

Assay [14] is described as follows: ATG_M_61_XSP2: Attagene TRANS-FACTORIAL Multi-Species (XSP2) HepG2 Assay for M61 Transcription Factor (Internal Marker) (AID 2283835; active = hit-call score of the fitted dose curve at least 0.9, where 1 is the maximum; inactive = score below 0.9;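 note: active means a rise in signal above the DMSO baseline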). Summed up:
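HepG2 cells transiently transfected with multiple GAL4-UAS reporter units; reporter mRNA measured 24 h after dosing by RT-PCR, fluorescent labelling and capillary electrophoresis. Medium contained 3 nM 6-alpha-fluorotestosterone and 1.5 nM norgestrel; internal marker, DMSO baseline.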

For assay [15], the target named is zebrafish Thyroid Hormone Receptor beta (TRb), thrb (gene 30607) (UniProt Q9PVE4). The experiment in a line: ATG_zfTRb_XSP2: Attagene TRANS-FACTORIAL Multi-Species (XSP1) HepG2 Assay for zebrafish Thyroid Hormone Receptor beta (TRb) (AID 2283836). Summed up:
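Fluorescence of labelled reporter cDNA fragments, separated by capillary electrophoresis, gives mRNA induction from exogenous NR-Gal4 chimeras in transiently transfected HepG2 cells after 24 h dosing; 3 nM 6-alpha-fluorotestosterone and 1.5 nM norgestrel included in the run.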

For assay [16], the target named is human Thyroid hormone Receptor alpha (TRa), THRA (gene 7067) (UniProt P10827). The experiment in a line: ATG_hTRa_XSP2: Attagene TRANS-FACTORIAL Multi-Species (XSP2) HepG2 Assay for human Thyroid hormone Receptor alpha (TRa) (AID 2283838). Summed up: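 HepG2 cells transiently transfected with multiplexed GAL4-UAS reporter units and exogenous NR-GAL4 chimeras; 24 h chemical exposure with 3 nM 6-alpha-fluorotestosterone and 1.5 nM norgestrel present. Reporter mRNA measured by RT-PCR, FAM labelling, HpaI digestion, capillary electrophoresis; gain-of-signal versus DMSO.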

For assay [17], the target named is frog Thyroid hormone Receptor alpha (TRa), thra-a (gene 397942) (UniProt P15204). The experiment in a line: ATG_frTRa_XSP2: Attagene TRANS-FACTORIAL Multi-Species (XSP2) HepG2 Assay for frog Thyroid hormone Receptor alpha (TRa) (AID 2283839). In outline: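 Reporter transcripts were measured by RT-PCR with capillary electrophoresis after 24 h dosing of HepG2 carrying transiently transfected multi-reporter units, including a chimeric frog TRa-GAL4 construct. Activity was taken as increase over DMSO vehicle.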

The target in assay [18] is human Thyroid hormone Receptor beta (TRb), THRB (gene 7068) (UniProt P10828). The assay is described as follows: ATG_hTRb_XSP2: Attagene TRANS-FACTORIAL Multi-Species (XSP2) HepG2 Assay for human Thyroid hormone Receptor beta (TRb) (AID 2283840).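 Note: actives raise reporter mRNA so potency reflects agonist-like gain of signal.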 In outline:
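Activity of exogenous human TRb–Gal4 fusion measured by reporter mRNA from RT-PCR and capillary electrophoresis, 24 h after dosing transfected HepG2. 6-alpha-fluorotestosterone (3 nM) and norgestrel (1.5 nM) present. Gain-of-signal fit relative to DMSO.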

Inconclusive results are not listed. Active and inactive are the calls of the source. Rule for the calls, unless noted: active = hit-call score of the fitted dose curve at least 0.9, where 1 is the maximum; inconclusive = response in the unintended direction; inactive = score below 0.9.

human Thyroid hormone Receptor alpha (TRa), THRA (gene 7067), sequence (P10827 whole entry, looked up, the tested form may be a part): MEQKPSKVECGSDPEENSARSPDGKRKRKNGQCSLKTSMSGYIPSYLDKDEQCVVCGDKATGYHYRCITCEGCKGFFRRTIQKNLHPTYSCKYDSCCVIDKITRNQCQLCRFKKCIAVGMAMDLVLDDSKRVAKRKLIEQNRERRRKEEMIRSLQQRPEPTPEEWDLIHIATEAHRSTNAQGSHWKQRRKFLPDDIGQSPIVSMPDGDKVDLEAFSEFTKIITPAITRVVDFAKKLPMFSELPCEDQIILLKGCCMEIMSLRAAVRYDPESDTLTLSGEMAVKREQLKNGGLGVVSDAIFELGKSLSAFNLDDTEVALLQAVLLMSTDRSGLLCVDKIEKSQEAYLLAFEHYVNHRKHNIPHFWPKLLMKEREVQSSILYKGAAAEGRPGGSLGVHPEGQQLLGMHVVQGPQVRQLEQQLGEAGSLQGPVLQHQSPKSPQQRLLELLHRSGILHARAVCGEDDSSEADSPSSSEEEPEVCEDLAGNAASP
zebrafish Thyroid Hormone Receptor beta (TRb), thrb (gene 30607), sequence (Q9PVE4 whole entry, looked up, the tested form may be a part): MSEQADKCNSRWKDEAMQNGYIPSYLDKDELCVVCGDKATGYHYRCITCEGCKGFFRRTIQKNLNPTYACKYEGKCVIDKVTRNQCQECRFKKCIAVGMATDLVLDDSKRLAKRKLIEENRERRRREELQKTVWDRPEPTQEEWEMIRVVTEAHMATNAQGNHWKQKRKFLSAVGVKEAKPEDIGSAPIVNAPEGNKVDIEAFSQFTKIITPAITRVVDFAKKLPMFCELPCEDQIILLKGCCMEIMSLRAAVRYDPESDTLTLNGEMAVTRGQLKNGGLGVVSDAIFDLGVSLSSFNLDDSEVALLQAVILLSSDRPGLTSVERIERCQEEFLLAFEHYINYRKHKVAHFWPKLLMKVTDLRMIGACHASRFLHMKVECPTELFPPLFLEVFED
human Thyroid hormone Receptor beta (TRb), THRB (gene 7068), sequence (P10828 whole entry, looked up, the tested form may be a part): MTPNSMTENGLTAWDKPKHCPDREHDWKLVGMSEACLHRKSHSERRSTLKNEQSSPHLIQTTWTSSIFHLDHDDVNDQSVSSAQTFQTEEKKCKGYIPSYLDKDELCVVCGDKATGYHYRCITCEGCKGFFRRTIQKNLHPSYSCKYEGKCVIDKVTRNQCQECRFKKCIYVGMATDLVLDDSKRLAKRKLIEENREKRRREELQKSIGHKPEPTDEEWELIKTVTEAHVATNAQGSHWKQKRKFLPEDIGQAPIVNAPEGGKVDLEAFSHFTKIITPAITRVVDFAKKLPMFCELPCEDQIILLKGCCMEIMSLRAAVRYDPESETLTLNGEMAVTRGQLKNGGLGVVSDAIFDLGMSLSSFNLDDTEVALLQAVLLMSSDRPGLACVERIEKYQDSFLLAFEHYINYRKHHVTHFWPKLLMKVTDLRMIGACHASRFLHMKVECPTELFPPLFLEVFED
frog Thyroid hormone Receptor alpha (TRa), thra-a (gene 397942), sequence (P15204 whole entry, looked up, the tested form may be a part): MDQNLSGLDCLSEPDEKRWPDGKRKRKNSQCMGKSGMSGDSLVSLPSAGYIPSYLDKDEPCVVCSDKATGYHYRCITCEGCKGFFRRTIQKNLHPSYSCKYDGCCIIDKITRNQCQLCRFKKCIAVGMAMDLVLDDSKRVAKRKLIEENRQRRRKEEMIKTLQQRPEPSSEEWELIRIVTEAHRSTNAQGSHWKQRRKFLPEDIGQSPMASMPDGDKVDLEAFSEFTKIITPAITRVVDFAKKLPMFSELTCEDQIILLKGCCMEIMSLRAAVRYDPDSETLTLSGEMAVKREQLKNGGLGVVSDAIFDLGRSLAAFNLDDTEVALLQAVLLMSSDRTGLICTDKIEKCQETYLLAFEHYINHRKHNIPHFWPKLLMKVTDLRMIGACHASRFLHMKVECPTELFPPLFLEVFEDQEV

For `FC(F)(F)C(F)(F)C(F)(F)C(F)(F)CCI`, the outcome in [1] was inactive.

`Cc1ccc(S(=O)(=O)OCC(F)(F)C(F)(F)C(F)(F)C(F)(F)C(F)(F)C(F)F)cc1`: the result in assay [1] was inactive.

For the molecule `OCC(F)(F)C(F)(F)C(F)(F)C(F)(F)C(F)(F)C(F)(F)F`, the outcome in assay [1] was inactive.

As to `COC(=O)C1CCC(C(=O)OC)CC1` (stereo unspecified), the molecule was called inactive in assay [2], in assay [3], in [4], in assay [5] and in assay [6].

Turning to `CCCCCCCOC(=O)c1ccccc1C(=O)OCCCCCCC`, the molecule was classed as inactive in [7], in assay [2], in assay [3], in [8], in [9] and in assay [10]. The result in [11], in assay [5] and in assay [12] was inactive.

For `C=C(C)C(=O)OCC(F)(F)C(F)(F)C(F)(F)C(F)(F)C(F)(F)C(F)(F)C(F)(F)F`, the result in assay [1] was inactive.

As for `CCCCCCOC(=O)c1ccccc1O`, the result in [1] and in assay [13] was inactive.

Regarding `O=C(OCCOCCOCCOC(=O)c1ccccc1)c1ccccc1`, the call in assay [14], in assay [15], in assay [16], in [17], in assay [18] and in assay [1] was inactive. For the same molecule, in assay [13], the result was inactive.

On to `O=C(O)C(F)(F)C(F)(F)C(F)(F)C(F)(F)C(F)(F)C(F)(F)C(F)(F)C(F)(F)C(F)(F)C(F)(F)C(F)(F)C(F)(F)C(F)(F)F`, for which the outcome in assay [1] was inactive.

On to `O=C(O)C(F)(F)C(F)(F)C(F)(F)C(F)(F)C(F)(F)C(F)(F)C(F)(F)C(F)(F)C(F)(F)C(F)(F)C(F)(F)C(F)(F)F`, for which the outcome in assay [1] was inactive.

Take `O=C(O)C(F)(F)C(F)(F)C(F)(F)C(F)(F)C(F)(F)C(F)(F)C(F)(F)C(F)(F)Cl`: the half-maximal activity concentration (AC50) in [1] was 33.6 µM (active).

As to `O=C(O)C(F)(F)C(F)(F)C(F)(F)C(F)(F)C(F)(F)C(F)(F)C(F)(F)C(F)(F)C(F)(F)C(F)F`, the AC50 in assay [1] was 21.7 µM (active).

As a reminder, the AC50 is the concentration giving half of the maximal activity seen.
